Test results published in PubChem BioAssay (NCI).
Compounds without any hit were thinned out: in the full panel of roughly 79,000, 15% have a hit. Unmarked numbers belong to inactive results. Active and inactive are the calls of the source. Cut-off read from the data, not from the text of the source: active = growth inhibition above about 70%; inactive = the rest.

assay: NCI Yeast Anticancer Drug Screen. Data for the rad50 strain (AID 155);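 note: 0% = growth of vehicle-only cultures of the same strain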; conditions: S. cerevisiae rad50 strain growth inhibition; at 50.0 µM; active compounds read high
Method in brief: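 Readout: growth inhibition relative to vehicle-treated cultures. Compound exposure was carried out in a genetically defined yeast strain deficient in DNA damage repair.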

Row | SMILES | growth inhibition
1 | CCCCCCCCCCCCCCCBr | 10.7%
2 | CCCCCCCCCCCC(=O)OCC(C)C | 0.95%
3 | O[Si](O)(c1ccccc1)c1ccccc1 | 96.2% (active)
4 | O=C(c1ccccc1)C(C(=O)c1ccccc1)c1ccc2ccccc2n1 | 19.2%
5 | O=C1C=CC(=O)N1c1ccccc1[N+](=O)[O-] | 99.5% (active)
6 | CCCCCCCCCCCC(O)=C1C(=O)CC(O)CC1=O (stereo not given) | 88.3% (active)
7 | OCCc1cccc2ccc3ccccc3c12 | 85.9% (active)
8 | O=C1C(=O)C(Cl)=C(Cl)C(Cl)=C1Cl | 99.3% (active)
9 | O=C1C=CC2C(=O)c3ccccc3C(=O)C2=C1 (stereo not given) | 73.5% (active)
10 | O=C(N(c1ccc(Cl)cc1)c1ccc(Cl)cc1)C(Cl)(Cl)Cl | -13.9%
11 | COc1cccc2c1S(=O)(=O)C(c1ccccc1)=CC2=O | 99.5% (active)
12 | COc1cc(-c2nn3c(=O)n(-c4ccc(Cl)cc4)c(=O)nc3s2)cc(OC)c1OC | 30.8%
13 | O=[N+]([O-])C1(CO)COC(CCc2ccccc2)OC1 (stereo not given) | 67.7%
14 | COc1ccc(C(=O)CCc2c[nH]c3ccccc23)c(O)c1 | -1.85%
15 | CC/C(=C(\CC)c1ccc(OCCN2CCOCC2)cc1)c1ccc(OCCN2CCOCC2)cc1 | 82.8% (active)
16 | CCCCCCCCCCCN1C(=O)c2ccccc2S1(=O)=O | -22.4%
17 | CCCCCCCCCCCC(=O)NN | 97.4% (active)
18 | CCN1CCC(O)(/C=C/c2ccccc2)C(C(=O)/C=C/c2ccccc2)C1 (stereo not given) | 97.7% (active)
19 | NC(=S)NNCCC(=O)Nc1ccccc1C(F)(F)F | -9.75%
20 | NS(=O)(=O)c1ccc(N=Cc2c3ccccc3nc3cc(Cl)ccc23)cc1 | 46.4%

Row | SMILES | growth inhibition
21 | Nc1ccc(O)c(=O)cc1 | 50.2%
22 | Oc1ccc[nH]c1=S | 18.4%
23 | COc1cccc2c1C(=O)c1c(O)c3c(c(O)c1C2=O)C[C@@](O)(/C(C)=N/NC(=O)c1ccc(Cl)c(Cl)c1)C[C@@H]3OC1CC(N)C(O)C(C)O1 (stereo not given in full) | 42%
24 | O=C1c2ccccc2C(=O)c2c1ccc(O)c2O.[Cu] | 98% (active)
25 | CCC(=O)C(C(=O)CC)c1c(OC(=O)c2ccccc2)ccc(O)c1C(=O)OC | 30.9%
26 | CC(C)CCCC(C)C1CCC2(C)C3=CCC4C(C)(CCC(O)C4(C)C)C3=CCC12C (stereo not given) | 89% (active)
27 | CCNC(=O)COc1ccc(Cl)cc1Cl | -17.6%
28 | CCN1CCC(O)(/C=C/c2ccc(Cl)c(Cl)c2)C(C(=O)/C=C/c2ccc(Cl)c(Cl)c2)C1 (stereo not given) | 99% (active)
29 | Nc1ccc(-c2ccc(N)cc2S(=O)(=O)O)c(S(=O)(=O)O)c1 | -27.6%
30 | COc1ccc2c(c1)CCc1c(-c3noc4c3CCc3cc(OC)ccc3-4)noc1-2 | 9.65%
31 | Cc1ccc(NC(=S)N(CCC#N)C2CCCCC2)cc1C | 21.9%
32 | COc1ccc2c(c1)CC1c3c(ccc(OC)c3O)CC2N1C (stereo not given) | 86.7% (active)
33 | CCN(CC)CCCC(C)Nc1c2ccccc2nc2c(C)cc(Br)cc12 (stereo not given) | 58%
34 | O=C(O)c1cc2ccc3cccc4ccc(c1)c2c34 | 80.3% (active)
35 | CCOC(=O)NC(=S)Nc1ccsc1 | 15.6%
36 | CC(C)CCC(C)(C)c1cc(O)ccc1O | 98.4% (active)
37 | COc1ccc(C(c2cc3c(cc2O)OCO3)N2CCOCC2)c(OC)c1OC (stereo not given) | 95.5% (active)
38 | CCOC(=O)C1=C(C)NC(C)=C(C(=O)OCC)C1c1c(-c2ccccc2)noc1C | 6.6%
39 | O=C(CCl)Oc1ccc(Sc2ccc(OC(=O)CCl)cc2)cc1 | 98.7% (active)
40 | Nc1ccc2[nH]c3ccccc3c2c1 | 92.3% (active)

assay: NCI Yeast Anticancer Drug Screen. Data for the mec2-1 strain (AID 157); conditions: S. cerevisiae mec2-1 strain, at 5.0 µM (retest, dose inferred, filed as 0.5), active compounds read high
Method in brief: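 Using mec2-1 yeast: add compound, measure growth, express inhibition versus vehicle-treated cultures.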

Row | SMILES | growth inhibition
41 | CCCCCCCCCCCCCCCBr | -9%
42 | CCCCCCCCCCCC(=O)OCC(C)C | -7%
43 | O[Si](O)(c1ccccc1)c1ccccc1 | 7%
44 | O=C(c1ccccc1)C(C(=O)c1ccccc1)c1ccc2ccccc2n1 | 1%
45 | O=C1C=CC(=O)N1c1ccccc1[N+](=O)[O-] | 99% (active)
46 | CCCCCCCCCCCC(O)=C1C(=O)CC(O)CC1=O (stereo not given) | 25%
47 | OCCc1cccc2ccc3ccccc3c12 | -1%
48 | O=C1C(=O)C(Cl)=C(Cl)C(Cl)=C1Cl | 7%
49 | O=C1C=CC2C(=O)c3ccccc3C(=O)C2=C1 (stereo not given) | 17%
50 | O=C(N(c1ccc(Cl)cc1)c1ccc(Cl)cc1)C(Cl)(Cl)Cl | 23%
51 | COc1cccc2c1S(=O)(=O)C(c1ccccc1)=CC2=O | 48%
52 | COc1cc(-c2nn3c(=O)n(-c4ccc(Cl)cc4)c(=O)nc3s2)cc(OC)c1OC | 0%
53 | O=[N+]([O-])C1(CO)COC(CCc2ccccc2)OC1 (stereo not given) | 0%
54 | COc1ccc(C(=O)CCc2c[nH]c3ccccc23)c(O)c1 | -9%
55 | CC/C(=C(\CC)c1ccc(OCCN2CCOCC2)cc1)c1ccc(OCCN2CCOCC2)cc1 | 36%
56 | CCCCCCCCCCCN1C(=O)c2ccccc2S1(=O)=O | -2%
57 | CCCCCCCCCCCC(=O)NN | 12%
58 | CCN1CCC(O)(/C=C/c2ccccc2)C(C(=O)/C=C/c2ccccc2)C1 (stereo not given) | 6%
59 | NC(=S)NNCCC(=O)Nc1ccccc1C(F)(F)F | -2%
60 | NS(=O)(=O)c1ccc(N=Cc2c3ccccc3nc3cc(Cl)ccc23)cc1 | 12%

Row | SMILES | growth inhibition
61 | Nc1ccc(O)c(=O)cc1 | -40%
62 | Oc1ccc[nH]c1=S | 6%
63 | COc1cccc2c1C(=O)c1c(O)c3c(c(O)c1C2=O)C[C@@](O)(/C(C)=N/NC(=O)c1ccc(Cl)c(Cl)c1)C[C@@H]3OC1CC(N)C(O)C(C)O1 (stereo not given in full) | 25%
64 | O=C1c2ccccc2C(=O)c2c1ccc(O)c2O.[Cu] | 41%
65 | CCC(=O)C(C(=O)CC)c1c(OC(=O)c2ccccc2)ccc(O)c1C(=O)OC | -1%
66 | CC(C)CCCC(C)C1CCC2(C)C3=CCC4C(C)(CCC(O)C4(C)C)C3=CCC12C (stereo not given) | -18%
67 | CCNC(=O)COc1ccc(Cl)cc1Cl | -10%
68 | CCN1CCC(O)(/C=C/c2ccc(Cl)c(Cl)c2)C(C(=O)/C=C/c2ccc(Cl)c(Cl)c2)C1 (stereo not given) | 99% (active)
69 | Nc1ccc(-c2ccc(N)cc2S(=O)(=O)O)c(S(=O)(=O)O)c1 | 0%
70 | COc1ccc2c(c1)CCc1c(-c3noc4c3CCc3cc(OC)ccc3-4)noc1-2 | 5%
71 | Cc1ccc(NC(=S)N(CCC#N)C2CCCCC2)cc1C | -22%
72 | COc1ccc2c(c1)CC1c3c(ccc(OC)c3O)CC2N1C (stereo not given) | -44%
73 | CCN(CC)CCCC(C)Nc1c2ccccc2nc2c(C)cc(Br)cc12 (stereo not given) | 8%
74 | O=C(O)c1cc2ccc3cccc4ccc(c1)c2c34 | 1%
75 | CCOC(=O)NC(=S)Nc1ccsc1 | -4%
76 | CC(C)CCC(C)(C)c1cc(O)ccc1O | 13%
77 | COc1ccc(C(c2cc3c(cc2O)OCO3)N2CCOCC2)c(OC)c1OC (stereo not given) | 4%
78 | CCOC(=O)C1=C(C)NC(C)=C(C(=O)OCC)C1c1c(-c2ccccc2)noc1C | 7%
79 | O=C(CCl)Oc1ccc(Sc2ccc(OC(=O)CCl)cc2)cc1 | 12%
80 | Nc1ccc2[nH]c3ccccc3c2c1 | 0%
